GLP1R cytotox: cytotoxic in the GLP-1 receptor inverse agonist counter-screen; HEK293 cAMP-luciferase reporter cells, luminescence, 24 h; Potency, µM (highest dose often 38.3 µM), for inactives: at the top dose activity change, negative = inhibition, actives largely listed as inhibitors; 410,000 compounds, 0.13% hits; AID 624418;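 note: loss of luciferase light is scored as toxicity; % is set by controls: 0 for no effect and ±100 for the full control effect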
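MLSMR compounds, 24 hr on cells at 37 deg C/5% CO2; luminescence after luciferase reagent (12 min RT). Inhibition counted as the undesired cytotoxic outcome.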
GLP1R ag: GLP-1 receptor (human) agonism; AID 624172; 380,000 compounds, 0.007% hits; Potency, µM (titrated, usually from 45.6 µM), inactives show at the top dose activation, hits mostly activators; HEK293 GLP-1R CRE-luciferase, luminescence, 4-6 h; cells express a hypersensitive GLP-1R form; note: % of control where 0% means no effect
Target sequence (P43220 whole entry, looked up): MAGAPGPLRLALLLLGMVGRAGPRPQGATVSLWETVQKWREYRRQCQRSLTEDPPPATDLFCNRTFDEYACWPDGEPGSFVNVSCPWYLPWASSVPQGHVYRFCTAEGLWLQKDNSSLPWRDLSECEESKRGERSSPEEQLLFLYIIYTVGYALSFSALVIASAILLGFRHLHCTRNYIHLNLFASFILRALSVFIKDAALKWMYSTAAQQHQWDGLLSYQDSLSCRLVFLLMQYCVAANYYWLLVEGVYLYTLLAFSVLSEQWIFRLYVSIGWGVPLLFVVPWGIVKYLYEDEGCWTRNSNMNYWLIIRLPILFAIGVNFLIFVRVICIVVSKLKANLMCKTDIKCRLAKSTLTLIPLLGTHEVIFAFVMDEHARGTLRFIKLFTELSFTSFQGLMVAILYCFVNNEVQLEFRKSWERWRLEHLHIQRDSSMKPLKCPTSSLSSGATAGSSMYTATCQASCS
VP16 counter: counter-screen for ROR gamma inhibitors: Gal4-VP16 reporter. AID 2546. 310,000 compounds, 3.5% hits. Drosophila S2 Gal4-VP16 UAS-luciferase, luminescence, 20 h. Potency, µM (top dose mostly 53.6 µM), for the others: at the highest dose activity, negative = inhibition, actives largely listed as inhibitors;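 note: Gal4-VP16 expression switched on by copper sulfate through the metallothionein promoter; % is set by controls: 0 for no effect and ±100 for the full control effect; nearly all actives have a fitted effect of over 50% in size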
GLP1R inv ag: GLP-1 receptor (human) inverse agonism | P43220 | HEK293 GLP-1R CRE-luciferase, luminescence, 24 h; GLP-1R form is constitutively active | Potency, µM (top dose mostly 38.3 µM), for inactives: top-dose activity change, negative = inhibition, actives largely listed as inhibitors | 410,000 compounds, 1.6% hits; note: % is set by controls: 0 for no effect and ±100 for the full control effect; nearly all actives have a fitted effect of over 55% in size
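Inverse agonists were sought by their lowering of basal cAMP reporter luciferase output in HEK293 cells stably carrying constitutively active human GLP-1R, after 24 h compound treatment.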
RORgamma inh: inhibitors of mouse ROR gamma transcriptional activity. P51450. Drosophila S2 Gal4-RORgamma UAS-luciferase reporter, 20 h. Potency, µM (top dose mostly 53.6 µM), inactives show at the top dose activity change, negative = inhibition, usual class: inhibitors. 310,000 compounds, 5.4% hits. AID 2551; note: % is set by controls: 0 for no effect and ±100 for the full control effect; nearly all actives have a fitted effect of over 60% in size
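Luciferase reporter read in Schneider cells carrying Gal4-RORγ (mouse) and UAS-Photinus luciferase; cells given compound 1 h before 700 uM copper sulfate induction, then incubated 20 h at ambient temperature.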
Active calls of the source: *; ? = inconclusive; nt = no result given; [ ] = dose if it differs, or a comment. This is a sample that favours compounds with a hit; in the whole collection about 5.9% have one here. Calls come from the whole dose curve; as a rule, active = well fitted curve in the direction sought with a large enough effect; inconclusive = small, poorly fitted or top-dose-only effect, or another doubt; inactive = no such curve, though single readings can be large; an effect the other way counts as inactive or inconclusive. Potency is the fitted concentration of half-maximal effect.

SMILES	GLP1R cytotox	GLP1R ag	VP16 counter	GLP1R inv ag	RORgamma inh
Nc1c2c(nc3sc4c(c13)CCCC4)-c1ccccc1CC2	-6.4%	?	10µM*	?	?
COC(=O)Cc1ccc(NC(=O)c2ccc(C(C)(C)C)cc2)cc1	?	-1.2%	?	4.47µM*	1.58µM*
C[C@H](NC(=O)[C@@H](Cc1c[nH]c2ccccc12)NC(=O)[C@@H](N)Cc1cnc[nH]1)C(=O)N[C@@H](Cc1c[nH]c2ccccc12)C(=O)N[C@H](Cc1ccccc1)C(=O)N[C@@H](CCCCN)C(N)=O	nt	nt	5.9%	nt	-13.2%
CCCc1noc(-c2ccc(NCc3ccc(C)cc3)c([N+](=O)[O-])c2)n1	6.5%	nt	nt	16.4%	nt
O=C(C1CCC(Cn2c(=S)[nH]c3ccccc3c2=O)CC1)N1CCN(c2ccccc2)CC1 (centres undefined)	-4.6%	-10.6%	nt	3.55µM*	nt
CCNCc1nc2cc(Cl)ccc2c(=O)[nH]1	?	3.5%	15.8µM*	10µM*	6.31µM*
Cc1cccc(Nc2c3c(nc4ccccc24)CCC3)c1	?	9.0%	?	?	7.08µM*
COC(=O)c1ccc(C(NC(=O)OCc2ccccc2)/C(C)=C/[C@@H](C)C(=O)Nc2ccc(OC)cc2)cc1 (some centres undefined)	nt	nt	3.8%	nt	?
O=C(CSc1ccc2ccccc2n1)N/N=C/c1ccc(O)cc1	-30.6%	7.8%	?	?	?
O=C(NCc1ccc(/C=N\NC(=O)C(=O)Nc2ccccc2Br)o1)C(=O)Nc1ccccc1	-11.7%	1.1%	?	-5.4%	11.2µM*
COc1ccccc1-c1cn[nH]c1-c1ccc(OCc2ccccc2)cc1O	?	15.1%	?	?	6.31µM*
CC1(C)CO[C@H](CC(=O)O)CN1	nt	nt	-2.6%	nt	1.2%
COc1ccc(CNc2ncncc2-c2cccc(NS(C)(=O)=O)c2)c(OC)c1	nt	nt	11.5%	nt	?
Cc1ccc(OCCNS(=O)(=O)c2ccc(N3CCCC3=O)cc2)cc1	-2.4%	-0.4%	12.6µM*	-25.9%	?
CN(C)C(CNC(=S)Nc1cccc(Cl)c1)c1ccccc1 (centres undefined)	2.1%	-0.1%	12.6µM*	?	3.98µM*
O=C(NNc1nc(-c2ccccc2)cs1)c1ccc(F)cc1	0.9%[7.66 µM]	-0.9%	11.2µM*	10.2%[7.66 µM]	2µM*
O=C(C1CCC1)N(CCc1ccccc1)Cc1nc2ccccc2c(=O)[nH]1	-21.9%	0.2%	7.94µM*	?	1.78µM*
CC#CCOCC/C=C1/c2ccccc2C(OC)C1C (centres undefined)	nt	nt	-0.7%[10 µM]	nt	-1.0%[10 µM]
O=C1C(C=Nc2ccc(F)cc2)=C(O)c2ccccc21	2.0%	0.2%	-6.6%	38.2%	-28.8%
COc1ccc(C(=O)NNC(=S)NC(=O)c2ccc(F)cc2)cc1Br	-9.3%	-8.3%	nt	?	nt
O=C1c2ccccc2C(=O)c2c(NCc3cccnc3)cccc21	-1.6%	2.9%	3.16µM*	14.4%	-19.5%
O=[N+]([O-])c1ccc(S(=O)(=O)NNC(=S)NCCc2ccccc2)cc1	-5.6%	-3.5%	11.2µM*	6.0%	8.91µM*
Nc1nonc1-n1nnc(C(=O)N/N=C/c2ccoc2)c1CSc1ccc(Cl)cc1	4.4%	0.3%	12.6µM*	?	7.08µM*
O=C(Nc1ccccc1)C1C2CCC3C(CCC21)C3(Cl)Cl (centres undefined)	-16.0%	-4.0%	-4.2%	6.31µM*	25.5%
COc1ccccc1C(CCNCc1ccc(N(C)C)cc1)c1ccc(OC(C)C)cc1 (centres undefined)	?	-0.5%	-14.6%	?	?
SMILES	GLP1R cytotox	GLP1R ag	VP16 counter	GLP1R inv ag	RORgamma inh
Cc1ccc2nc(SC(C(=O)Nc3ccc(F)cc3)c3ccccc3)[nH]c2c1 (centres undefined)	?	-18.0%	?	5.62µM*	12.6µM*
Cc1sc(NC(=O)c2ccco2)c(C(c2ccc(F)cc2)N2CCN(C)CC2)c1C (centres undefined)	?	-0.4%	5.2%	7.08µM*	40.0%
O=C(NN=Cc1cc(Cl)ccc1[N+](=O)[O-])c1cccc2ccccc12	-8.4%	0.5%	nt	2.0%	nt
COc1ccc(-n2c(SCC(=O)NCc3ccc(C)cc3)nc3n[nH]c(C)c3c2=N)cc1	0.9%	nt	nt	-0.4%	nt
COc1ccc(C(=O)N2CCC3(CC2)CN(c2ccccc2)C3)cc1	nt	nt	?	nt	-15.2%
Cc1c(C2=CCN(S(=O)(=O)c3ccc(CC(C)C)cc3)CC2)c2ccccc2n1CC(=O)N1CCCC1	7.1%	nt	nt	-7.6%	nt
Cc1cc2nc(-c3cccc(Cl)c3)c(Cc3ccccc3)n2c(C)c1Br	-5.5%	0.9%	nt	?	nt
Cc1c(C)n(CCc2ccccc2)c2ncnc(NCCCN(C)C)c12	-27.2%	0.5%	3.4%	2µM*	0.0%
CCCCC(=O)N(C)C	nt	nt	2.8%	nt	-2.6%
CCC(C)C(=O)O[C@H]1C[C@@H](C)C=C2C=C[C@H](C)[C@H](CC[C@@H]3C[C@@H](O)CC(=O)O3)C21 (some centres undefined)	nt	nt	-16.1%	nt	15.7%
FC(F)(F)c1cnc(NNC(=S)Nc2ccccc2)c(Cl)c1	-19.3%	4.6%	nt	?	nt
O/N=C/c1ccnc(SCc2ccccc2)n1	5.8%	17.8%	3.55µM*	33.2%	0.562µM*
O=C(NCc1cc(F)cc2c1OCCO2)[C@H]1C[C@@H]1[C@H](NP(=O)(c1ccccc1)c1ccccc1)c1ccccc1	nt	nt	10.4%	nt	-1.0%
Cc1cc(O)c(C(C)C)cc1Cl	nt	7.6%	-12.7%	nt	20.2%
CC1(C)SC2C(NC(=O)C(c3ccccc3)S(=O)(=O)O)C(=O)N2C1C(=O)O (centres undefined)	nt	-1.9%	nt	nt	nt
CC(=O)c1cc(NC(=O)c2cccc(C(F)(F)F)c2)c(=O)oc1C	-28.6%	4.6%	7.08µM*	-4.8%	3.16µM*
O=C(CCN1C(=O)C2C3C=CC(C4CC34)C2C1=O)Oc1ccc(Br)cc1 (centres undefined)	-0.9%	2.9%	-3.6%	-7.7%	1.2%
CN1C(=O)C[C@@H](C(=O)N[C@@H](Cc2cnc[nH]2)C(=O)N2CCC[C@H]2C(N)=O)NC1=O	nt	-2.2%	3.9%	nt	6.5%
NC(=S)Cc1nc(-c2ccccc2)cs1	-6.1%	-3.9%	8.91µM*	-22.0%	11.2µM*
CCOC(=O)OCC1OC(c2ccccc2)C=CC1Oc1ccc(F)cc1C (centres undefined)	nt	nt	0.3%[10 µM]	nt	12.4%[10 µM]
COc1cccc(-c2nc(-c3cccs3)no2)c1	-7.6%	17.9%	?	-10.8%	12.6µM*
COCCNC(=S)N1CCN(c2nc3ccccc3s2)CC1	3.3%	1.5%	12.6µM*	3.1%	-0.5%
O=C(N/N=C/c1ccc(O)cc1O)/C(=C/c1ccccc1)CCO	28.6%	0.2%	?	-13.2%	11.2µM*
COc1cccc(NC(=O)c2cnc(SCC(=O)N3CCOCC3)n(C)c2=O)c1	-0.5%	nt	nt	-4.3%	nt
O=C(Nc1cnc2ccccc2c1)c1ccncc1	-3.6%	-4.8%	-41.0%	?	-20.3%
Cc1ccccc1C(=O)O/N=C/c1c(N2CCOCC2)n(C)c2ccccc12	-12.2%	-2.8%	2.82µM*	-31.4%	1µM*
COC(=O)c1cccc(NC(=O)C2CCN(S(=O)(=O)Cc3ccccc3)CC2)c1C	-7.0%	nt	nt	-1.6%	nt

Source: PubChem BioAssay (National Center for Advancing Translational Sciences (NCATS))
